Only some compounds are listed: those with a hit (about 1.5% of all), similar ones and a draw of the others.
FBPA coupling cs = counter-screen for Giardia aldolase inhibitors: coupling enzyme system; coupling enzyme system counterscreen, AmpLite Red fluorescence; activity change, negative = inhibition, % at 58.2 µM, hits read low; actives 0.67% (n = 290,000); AID 2472; in the data active means activity change below about -30%
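Coupling enzymes only (glyceraldehyde-3-phosphate) + compound, at 57.5 uM final, 10 min RT; add substrate/coupling/AmpLite Red mix, 20 min RT; fluorescence ex 525/em 598 nm. Actives flag coupling-system interference.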
Giardia killer = kills Giardia lamblia; Giardia lamblia trophozoite viability; activity change, % at 7.66 µM, hits read low; actives 0.15% (n = 340,000); in the data active means activity change below about -80%; inconclusive means between about -30% and that limit;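 further: parasites exposed to compound for two days anaerobically before the ATP read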
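Each well holds 100 Giardia trophozoites and compound. After two days (48 hrs) at 37 deg C in anaerobic conditions, ATP is quantified by luminescence.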
TrxR1 inh = inhibitors of rat thioredoxin reductase 1 | O89049 | recombinant rTrxR1, NADPH fluorescence consumption, selenite substrate | Potency, µM (highest dose often 114 µM), for the others: top-dose activity change, negative = inhibition, usual class: inhibitors | actives 1% (n = 390,000) | AID 588453; further: potency means the concentration at half of the fitted maximal effect; nearly all actives have a fitted effect of over 65% in size
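Rat TrxR1 (90 nM in the dispensed reagent) was pre-reduced with 400 uM NADPH for 5 min at room temperature, then incubated with compound for 15 min. After 400 uM selenite was added, NADPH fluorescence (Ex 340/Em 450 nm) was followed for 8 min.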
GALK inh = blocks human galactokinase activity. P51570. Purified GALK, Kinase-Glo residual ATP luminescence. Potency, µM (series often up to 57.5 µM), for inactives: at the top dose activity change, negative = inhibition, hits mostly inhibitors. actives 0.007% (n = 270,000); further: potency means the concentration at half of the fitted maximal effect
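Human GALK (5 nM) with 35 uM ATP and 100 uM galactose in 20 mM HEPES pH 8.0, 5 mM MgCl2, 60 mM NaCl, 1 mM DTT, 0.01% BSA. After 1 h at room temperature, leftover ATP was read by Kinase-Glo Plus luminescence.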
TrxR1 substrate = rat thioredoxin reductase 1 substrate activity; O89049; purified TrxR1 substrate turnover, NADPH consumption readout; actives 0.01% (n = 390,000); Potency, µM (titrated, usually from 114 µM), inactives show at the top dose activity change, negative = substrate turnover; further: potency means the concentration at half of the fitted maximal effect; nearly all actives have a fitted effect of over 50% in size
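Rat TrxR1, dispensed at 90 nM, was prereduced with 400 uM NADPH (final) for 5 min at ~22 deg C, then incubated with compound 15 min before 400 uM selenite. A first-read NADPH fluorescence drop versus no-compound background flagged substrates.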
PI4K2A inh = PI4K2A (human) kinase inhibition. Q9BTU6. purified PI4K2A, ADP-Glo luminescence, 1 h; stronger effect = lower value. activity change, negative = inhibition, % at 76.9 µM. actives 0.13% (n = 420,000); in the data active means activity change below about -50%; inconclusive means mostly about -30% to -49%;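 further: -100% = wells without enzyme as full effect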
Target sequence (Q9BTU6 whole entry, looked up): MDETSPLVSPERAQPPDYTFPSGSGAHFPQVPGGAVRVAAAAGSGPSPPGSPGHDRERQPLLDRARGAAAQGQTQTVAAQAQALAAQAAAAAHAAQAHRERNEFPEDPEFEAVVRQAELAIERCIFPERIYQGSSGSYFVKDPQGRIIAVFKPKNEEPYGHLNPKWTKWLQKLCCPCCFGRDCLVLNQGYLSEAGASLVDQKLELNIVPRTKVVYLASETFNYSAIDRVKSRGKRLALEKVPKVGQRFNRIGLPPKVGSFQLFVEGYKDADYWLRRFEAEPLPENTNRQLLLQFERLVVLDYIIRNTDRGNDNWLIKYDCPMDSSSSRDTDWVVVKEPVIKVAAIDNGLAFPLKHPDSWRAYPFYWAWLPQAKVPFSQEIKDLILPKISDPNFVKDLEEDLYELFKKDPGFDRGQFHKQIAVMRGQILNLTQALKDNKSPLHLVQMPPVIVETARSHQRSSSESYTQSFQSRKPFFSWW
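ADP-Glo luminescence measured ADP generated by PI4K2A enzyme (4 ug/mL before mixing) with 1.2 mM PI substrate (pre-mix) and 300 microM ATP (pre-mix). Tris pH7.5 buffer with MgCl2, Triton X-100; 1 h reaction at ambient temperature.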
* hit, by the source's call; i = inactive; ? = inconclusive; / = no result shown; [ ] = another dose, or the depositor's remark. Unless noted, the call rests on the fitted dose curve; in most records, active means well fitted curve in the direction sought with a large enough effect; inconclusive means small, poorly fitted or top-dose-only effect, or another doubt; inactive means no such curve, though single readings can be large; an effect the other way counts as inactive or inconclusive. Unless noted, on the % scale 0 is the no-effect control and ±100 the full control effect.

SMILES | FBPA coupling cs | Giardia killer | TrxR1 inh | GALK inh | TrxR1 substrate | PI4K2A inh
O=C(C1CCN(c2ncnc3c2sc2cccc(F)c23)CC1)N1CCCC1 | -44* | / | / | -2% | / | /
O=C(Nc1cccc(-c2cnc3ccccc3n2)c1)c1ccco1 | 2 | 7 | -8% | 1% | -9% | 8
Cc1ccc(N2C(=O)CS(=O)(=O)CC2=O)cc1 | -1 | -15 | 4.5µM* | -2% | 8%[57.1 µM] | 5
O=C(Nc1ccccc1Cl)N1CCC2(CC1)Oc1ccccc1C(=O)N2Cc1ccc(F)cc1 | / | / | 15% | / | -1% | -2
O=C1CCC[C@H]2C[C@H](NCc3ccco3)CC[C@]23CCCN13 | / | / | / | / | / | -3
O=C(c1ccc(-c2ccc([N+](=O)[O-])cc2)o1)N1CCN(S(=O)(=O)c2cccs2)CC1 | / | -2 | 45µM* | / | 5% | 0
Oc1ccc(C=Nc2ccc3ncccc3c2)c(O)c1 | -52* | / | / | 2% | / | /
Oc1c(Br)cc(Br)cc1CNc1ccc(F)cc1 | -33* | -1 | 8% | -4% | 0% | 2
CC1(C)CC(=O)C(C(c2ccc(Br)cc2)C2C(=O)CC(C)(C)CC2=O)C(=O)C1 | 3 | 13 | 7.9µM* | 3% | 10% | -8
c1ccc(-n2cnc3cc(NCc4ccccn4)ccc32)cc1 | -8 | -3 | 7% | -1% | 6% | -10
COC(=O)[C@H](COC(C)(C)C)NC(=O)O[C@@H]1C(=O)c2ccc(OC)cc2O[C@H]1c1cccc(C(F)(F)F)c1 | 0 | / | / | / | / | /
Cc1cc(C)cc(NC(=O)CCN2C(=O)c3ccccc3Sc3ncccc32)c1 | / | / | 25µM* | / | -12% | -1
CC(=O)Nc1ccc(N/C=C/C(=O)c2ccco2)cc1 | -26 | -7 | ? | 1% | -15% | -7
COCCCNC(=O)Cn1nc(Cc2ccncc2)c2ccccc2c1=O | / | / | / | / | / | 4
Cc1ccc(CNC(=O)C2CCC(=O)N(CC3CCCCC3)C2)o1 (centres undefined) | 1 | 14 | 50µM* | -6% | -13% | -2
O=C1OC(c2ccccc2)=NC12CC2c1ccc(Cl)cc1 (centres undefined) | 2 | -2 | 7.9µM* | 1% | -2% | 1
O=C(CN1C(=O)CC(c2ccco2)Sc2ccccc21)Nc1ccccc1F (centres undefined) | 1 | 5 | 25µM* | -3% | 2% | -10
CCOc1ccc(NC(=O)c2ccccn2)cc1 | 0 | -93* | -7% | 8% | -10% | ?
Cc1ccc(C2CC(=O)N3CN(c4ccc(Br)cc4)CSC3=C2C#N)o1 (centres undefined) | -38* | 0 | ? | 2% | -3% | -2
COc1cc(OC)c(C(=O)O/N=C(\N)c2ccccn2)cc1OC | 3 | -22 | 10% | -2% | 1%[57.1 µM] | 9
NC(=O)c1ccccc1NC(=S)NC(=O)CCc1ccccc1 | 1 | -5 | -31% | 2% | -14% | 1
Cc1ccc(C2C(C#N)=C(N)SC(N)=C2C#N)cc1 | -16 | 5 | ? | -8% | -6% | -3
Cc1cc(C(=O)N/N=C/c2cc(Br)c(Br)o2)n[nH]1 | -7 | 12 | 35µM* | -2% | -1% | -20
CC(=O)Nc1ccc(NC(=O)c2nc(S(=O)(=O)Cc3ccc(F)cc3)ncc2Cl)cc1 | / | / | 1.3µM* | / | -2% | ?
COc1ccc(-c2nn(CCC#N)cc2C=C(C#N)C#N)cc1 | 1 | -6 | ? | 1% | -14% | 0
SMILES | FBPA coupling cs | Giardia killer | TrxR1 inh | GALK inh | TrxR1 substrate | PI4K2A inh
N#Cc1ccc(NCCNCC(=O)N2N=CCC2C#N)nc1 (centres undefined) | 0 | / | / | / | / | /
COc1ccc(S[C@]2(C(=O)N3CCN(c4ncccn4)CC3)CC(=O)N(C(=O)CCc3ccccc3)[C@@H]2c2ccc(OC)cc2)cc1 | / | / | / | / | / | -3
Cc1ccc(C(C)OC(=O)C2(C)CCC(C(=O)O)C2(C)C)cc1 (centres undefined) | / | / | / | / | / | -1
O=C(Nc1c(Cl)cccc1Cl)c1cccc2c1C(=O)N(C1CCCCC1)C2 | / | / | 12% | / | -4% | 10
CCc1c(C)c2ccc(O)c(CN3CCCC3)c2oc1=O | 1 | -12 | 22µM* | 2% | i | -1
CCCSc1oc(-c2ccco2)nc1S(=O)(=O)c1ccccc1 | -36* | -21 | -14% | -2% | 7%[57.1 µM] | 0
CCN(CC)c1ccc(C(=C2C=CC(=[N+](CC)Cc3cccc(S(=O)(=O)[O-])c3)C=C2)c2ccc(N(CC)Cc3cccc(S(=O)(=O)O)c3)cc2)cc1 | -23 | / | / | / | / | /
Cn1cccc1/C=C1\Cc2ccccc2C1=O | -3 | -6 | -3% | 0% | -4% | -19
O=C(Nc1ccc(NC(=O)c2ccco2)nc1)c1cccc(F)c1 | 0 | -3 | -2% | -3% | -2% | -6
COc1ccc(S(=O)(=O)Nc2cccc3ccccc23)cc1 | / | 12 | 30% | / | 4% | /
Cc1onc(-c2ccccc2Cl)c1C(=O)Nc1sc2c(c1C#N)CCC2 | 0 | 0 | -4% | 1% | -2% | -7
CCOc1ccc(C=Nc2cccc3ncccc23)cc1 | -42* | 9 | 8% | 0% | -2% | 0
CCNc1ccc(Br)cc(C(=O)/C=C/c2c(Cl)cccc2Cl)c1=O | -18 | 4 | ? | -4% | -14% | -5
COc1cccc(OC)c1C1=Nn2c(nnc2-c2ccccc2C)SC1 | 0 | / | / | / | / | /
CCOc1cc(N2CCOCC2)c(OCC)cc1NC(C)C(=O)N1CCC(C)CC1 (centres undefined) | -47* | -11 | -28% | 2% | -16% | -7
COC1=C(Nc2ccc(OC)cc2)C(=O)c2ccccc2C1=O | -34* | 15 | -16% | 5% | 1% | -19
Cc1ccc2c(=O)c(C(=O)c3ccccc3)cn(CC(=O)NCc3ccccc3)c2n1 | / | / | 25% | / | 3% | 2
CCOC(=O)c1ccc(NC(=O)CCc2c(C)nc3c(c(C)nn3-c3ccccc3)c2C)cc1 | / | / | 26% | / | 9% | 7
Cc1ccc(C(=O)NCc2ccco2)cc1S(=O)(=O)Nc1cccc(C)c1C | 0 | 9 | 79µM* | 2% | -5% | -6
CCC(CC)NC(=O)Nc1cccc(C)c1C | 0 | 11 | 29% | 1% | 2% | 5
O=C1C(Cl)=C(Nc2ccccc2O)C(=O)N1c1ccccc1 | -5 | 1 | 45µM* | 1% | -4% | -4
COC(=O)C(CC(C)C)N1CCC(=O)c2ccccc2S1(=O)=O (centres undefined) | 1 | -13 | -36% | 0% | -3% | -5
CC(=O)O[C@H]1CC[C@@]2(C)C(=CC[C@@H]3[C@@H]2CC[C@]2(C)C(C(C)=O)=CC[C@@H]32)C1 | / | / | / | / | / | 3
Cc1c(C(C)c2ccccc2O)c2ccccc2n1C (centres undefined) | / | / | / | / | / | 1
Cc1nc(C#N)c(N/N=C/c2cccc(Cl)c2)o1 | -4 | ? | ? | / | -5% | 2
O=C1OC2(c3cc(I)c(O)c(I)c3Oc3c2cc(I)c(O)c3I)c2c(Cl)c(Cl)c(Cl)c(Cl)c21 | 2 | / | / | / | / | /

Screening results: PubChem BioAssay, National Center for Advancing Translational Sciences (NCATS)
